Drawing on PubChem BioAssay (NCI), this text covers growth for eight compounds.

Common to all, as to assay: NCI-60 one-dose screen, 48 h (100 = growth as untreated, 0 = no growth, -100 = all killed)
Common to all, as to settings: 10 µM unless noted

The subject of test [1] is DU-145 prostate.
The test system of test [2] is K-562 leukemia.
The subject of test [3] is MALME-3M melanoma.
The test system of test [4] is MDA-MB-231 breast.
The test system of test [5] is RXF 393 renal.
For test [6], the system named is SF-268 CNS.
Test [7] concerns SF-295 CNS.
Test [8] concerns SF-539 CNS.
Test [9] deals with UACC-257 melanoma.
In test [10] the test system is M14 melanoma.
Test [11] concerns HCT-15 colon.
Test [12] has as its system HT29 colon.
The test system of test [13] is SNB-75 CNS.
In test [14] the test system is SNB-19 CNS.
Test [15] deals with U251 CNS.
The test system of test [16] is PC-3 prostate.
Test [17] has as its system SK-MEL-5 melanoma.
Test [18] has as its system UACC-62 melanoma.
In test [19] the test system is LOX IMVI melanoma.
Test [20] deals with SK-MEL-28 melanoma.

Structures are written as SMILES. This is part of a sample that, as a whole, favours compounds with a hit. Of some 83,000 tested, about 20% had one in any assay.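 Each cell line was grown in a 96-well plate and treated with one concentration of compound for 48 hours. Values below 10 were considered active.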 Values without a mark were called inactive. Active and inactive are the calls of the source.

`COc1cc(Nc2ncccc2C(=O)Nc2nc3ccc(F)cc3s2)cc(OC)c1OC`: the growth was 90.4% in test [1]; 97% in test [2]; 78.8% in test [3]; 71.4% in [4]; 139% in test [5]; 90% in test [6]. The growth in test [7] is 15.6%; in test [8], 92.9%; in test [9], 86.4%; in [10], 19.1%; in test [11] it was 76.2%; in [12] it was 79.1%. The growth was 73.5% in [13]; 89% in [14]; 58.5% in test [15]; 39.2% in test [16]; 63.9% in test [17]; 24.4% in [18]. Moreover, the growth was 57.3% in [19] and 84% in [20].
In the case of `CN(C)CCNc1nc2ccccc2c2c(=O)c3ccccc3sc12`, the growth in [1] was 8.96% (active); in test [2], -35.1% (active); in test [3], 12.2%; in test [4] it was -11.6% (active); in [5], 6.42% (active); in [6], 26.3%. Also, the growth in test [7] was 0.247% (active); in [8], 36.7%; in test [9] it was 28.8%; in [10], -54.7% (active); in test [11], 8.83% (active); in test [12] it was -0.107% (active). The growth was 30.6% in [13]; 47.6% in test [14]; 17.8% in test [15]; 21% in [16]; -83.1% (active) in [17]; -33% (active) in test [18]. The growth in [19] was -91.6% (active); in test [20], -25.3% (active).
`CO[C@H]1/C=C/C=C/C=C/C[C@H](OC(=O)[C@@H](C)NC(=O)C2CCCCC2)[C@H](C)[C@@H](O)/C(C)=C\CCC2=CC(=O)C=C(NC(=O)C1)C2=O`: the growth was -13.8% (active) in test [1]; 3.3% (active) in [2]; -7.99% (active) in test [3]; 5.38% (active) in [4]; -40.2% (active) in test [5]; -7.66% (active) in test [6]. In addition, the growth is -33.5% (active) in test [7]; -49.3% (active) in test [8]; -18.9% (active) in test [9]; -40.3% (active) in test [10]; 6.39% (active) in [11]; -28.8% (active) in [12]. For the same compound, the growth in [13] was -20.2% (active); in [14], 2.4% (active); in test [15] it was -19.6% (active); in test [16] it was -2.95% (active); in test [17], -57% (active); in [18] it was 2.09% (active). Further, the growth is -38.8% (active) in test [19] and -3.36% (active) in test [20].
As to `Cc1ccc(N(CC2=NCCN2)c2cccc(O)c2)cc1`, the growth in test [1] was 112%; in test [2] it was 86.3%; in test [3], 90.4%; in test [4], 113%; in test [5] it was 98.5%; in test [6], 107%. Moreover, the growth in test [7] is 83.3%; in test [8], 106%; in [9], 103%; in test [10] it was 103%; in test [11], 102%; in test [12] it was 107%. The growth in test [13] was 84.9%; in test [14], 103%; in test [15], 88.8%; in test [16], 92.1%; in test [17], 99.2%; in [18] it was 105%. For the same compound, the growth was 95% in test [19] and 108% in test [20].
As to `COc1ccc(C(=O)NC(=O)Nc2ccc3c(c2)NC(=O)/C3=C\c2[nH]c(C)c(C(=O)O)c2C)c(F)c1`, the growth in test [1] is 28.2%; in test [2], 62.6%; in test [3], -8% (active); in test [4], 63.5%; in test [5], -21% (active); in test [6], 65.4%. Also, the growth in [7] was 33.1%; in test [8], 47.8%; in test [9], 47.2%; in test [10] it was 17.6%; in test [11], 47.8%; in test [12] it was 16.5%. The growth in test [13] is 30.4%; in test [14], 79.3%; in test [15], 32.1%; in test [16], 40.2%; in [17] it was 28.2%; in test [18], 38.3%. In addition, the growth in test [19] is 52.4%; in test [20], 57.9%.
As for `CCOC(=O)C1CN(Cc2ccccc2)C(=O)C1=O` (stereo not given), the growth is 110% in test [1]; 104% in [2]; 92.8% in test [3]; 115% in test [4]; 112% in [5]; 101% in test [6]. The growth in [7] was 105%; in [8], 93.6%; in test [9] it was 104%; in test [10], 94.6%; in [11], 86.2%; in [12], 115%. For the same compound, the growth in test [13] is 76.1%; in test [14], 101%; in [15], 111%; in [16], 91.8%; in test [17] it was 106%; in [18], 103%. For the same compound, the results for the growth in [19] and in test [20] were 104% and 101%, respectively.
With `COc1ccc(-c2nn(-c3cccc(Cl)c3)cc2-c2cc(-c3ccc(Br)cc3)[nH]c(=O)c2C#N)cc1`, the growth in test [1] is 56.5%; in test [2], 81.8%; in test [3] it was 69.1%; in test [4], 60.8%; in test [5], 75.3%; in [6] it was 89.1%. For the same compound, the growth is 99.1% in test [7]; 81% in test [8]; 93.4% in [9]; 81.4% in test [10]; 71.1% in [11]; 108% in test [12]. Moreover, the growth in [13] is -37.1% (active); in test [14], 90.6%; in [15], 90%; in [16], 86%; in [17] it was 91%; in test [18], 88%. For the same compound, the growth was 69.6% in [19] and 99.6% in test [20].
With `Cc1ccc2c(c1)Nc1ccc(C)cc1C2(C)C`, the growth in test [1] was 107%; in [2], 97.4%; in test [3], 98.9%; in [4], 114%; in [5] it was 101%; in test [6] it was 105%. Also, the growth in [7] was 101%; in [8], 95.7%; in test [9], 110%; in [10] it was 98.2%; in test [11], 96%; in test [12], 79%. Besides, the growth in test [13] is 83.9%; in [14] it was 115%; in test [15] it was 100%; in [16] it was 90.6%; in test [17], 97.9%; in [18], 100%. The growth in test [19] is 101%; in test [20], 105%.
